# Laboratory results reported in paper PMC7862700, “An all-to-all approach to the identification of sequence-specific readers for epigenetic DNA modifications on cytosine”.
# Columns and labels:
# Assay in all cases: DAPPL (digital affinity profiling via proximity ligation, sequencing); 10 mM Tris-HCl pH 7.5, 50 mM NaCl, 1 mM DTT, 4% glycerol, room temperature, 30 min; GST-TFs on glutathione beads, 16-mer random dsDNA library, 0.1% formaldehyde crosslink after washing; high values mean tight binding
# Settings in all cases: protein: recombinant; tags: N-terminal GST; dsDNA, one strand shown
# FLI1 = target: T1, FLI1 (Homo sapiens, UniProt Q01543 1-452)
# T1 sequence: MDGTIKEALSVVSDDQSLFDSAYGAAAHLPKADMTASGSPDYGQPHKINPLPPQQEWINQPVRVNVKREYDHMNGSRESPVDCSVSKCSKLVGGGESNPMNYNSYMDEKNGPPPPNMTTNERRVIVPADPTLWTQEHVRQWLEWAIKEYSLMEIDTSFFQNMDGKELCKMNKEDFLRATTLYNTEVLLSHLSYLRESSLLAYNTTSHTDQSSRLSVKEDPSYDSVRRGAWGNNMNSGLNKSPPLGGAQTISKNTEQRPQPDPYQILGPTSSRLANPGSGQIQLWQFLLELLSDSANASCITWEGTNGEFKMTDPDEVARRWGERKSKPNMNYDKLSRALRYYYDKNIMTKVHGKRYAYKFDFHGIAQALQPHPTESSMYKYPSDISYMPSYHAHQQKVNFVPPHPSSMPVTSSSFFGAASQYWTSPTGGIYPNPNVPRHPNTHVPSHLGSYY
# Procedure, shortened: (§1)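 Binding signal is each hexamer's read frequency for a factor divided by its frequency in the tag-only sample. The factors were GST-fused human transcription factors from yeast, captured on glutathione beads, DNA-barcoded and pooled with that sample. Pools were incubated with 200 nmole of a random double-stranded 16-mer DNA library in Tris/NaCl/DTT/glycerol buffer at room temperature for 30 min, then washed, crosslinked with 0.1% formaldehyde, proximity-ligated with BsaI/T4 ligase (1 h, 37 °C), PCR-amplified and sequenced on an Illumina NextSeq500.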
# ELK1 = target: T2, ELK1 (Homo sapiens, UniProt P19419 1-428)
# T2 sequence: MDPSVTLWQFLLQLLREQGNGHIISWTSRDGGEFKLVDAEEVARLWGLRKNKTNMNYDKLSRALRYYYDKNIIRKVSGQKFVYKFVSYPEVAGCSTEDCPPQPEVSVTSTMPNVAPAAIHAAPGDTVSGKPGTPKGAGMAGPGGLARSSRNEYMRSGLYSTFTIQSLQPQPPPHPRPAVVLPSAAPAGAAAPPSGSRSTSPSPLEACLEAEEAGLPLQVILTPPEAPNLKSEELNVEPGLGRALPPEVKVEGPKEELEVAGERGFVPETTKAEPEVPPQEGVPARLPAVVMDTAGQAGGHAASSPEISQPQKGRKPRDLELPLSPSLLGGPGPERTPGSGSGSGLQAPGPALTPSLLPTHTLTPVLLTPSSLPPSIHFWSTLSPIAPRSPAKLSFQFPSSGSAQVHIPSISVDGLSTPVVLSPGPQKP
# Procedure, shortened: as §1
# GABPA = target: T3, GABPA (Homo sapiens, UniProt Q06546 1-454)
# T3 sequence: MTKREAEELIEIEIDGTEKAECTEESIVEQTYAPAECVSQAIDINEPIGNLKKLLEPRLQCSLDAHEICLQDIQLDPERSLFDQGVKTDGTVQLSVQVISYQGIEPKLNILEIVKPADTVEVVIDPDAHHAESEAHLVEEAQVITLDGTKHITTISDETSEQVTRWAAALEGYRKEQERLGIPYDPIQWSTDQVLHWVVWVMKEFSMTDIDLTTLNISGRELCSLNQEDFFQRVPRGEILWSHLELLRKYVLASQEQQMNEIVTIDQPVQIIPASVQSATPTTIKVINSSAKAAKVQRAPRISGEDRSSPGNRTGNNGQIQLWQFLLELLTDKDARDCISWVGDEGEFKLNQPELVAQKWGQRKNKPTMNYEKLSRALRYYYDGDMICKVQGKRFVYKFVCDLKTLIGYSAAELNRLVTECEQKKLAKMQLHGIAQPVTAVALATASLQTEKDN
# Procedure, shortened: as §1
# ERG = target: T4, ERG (Homo sapiens, UniProt P11308 1-479)
# T4 sequence: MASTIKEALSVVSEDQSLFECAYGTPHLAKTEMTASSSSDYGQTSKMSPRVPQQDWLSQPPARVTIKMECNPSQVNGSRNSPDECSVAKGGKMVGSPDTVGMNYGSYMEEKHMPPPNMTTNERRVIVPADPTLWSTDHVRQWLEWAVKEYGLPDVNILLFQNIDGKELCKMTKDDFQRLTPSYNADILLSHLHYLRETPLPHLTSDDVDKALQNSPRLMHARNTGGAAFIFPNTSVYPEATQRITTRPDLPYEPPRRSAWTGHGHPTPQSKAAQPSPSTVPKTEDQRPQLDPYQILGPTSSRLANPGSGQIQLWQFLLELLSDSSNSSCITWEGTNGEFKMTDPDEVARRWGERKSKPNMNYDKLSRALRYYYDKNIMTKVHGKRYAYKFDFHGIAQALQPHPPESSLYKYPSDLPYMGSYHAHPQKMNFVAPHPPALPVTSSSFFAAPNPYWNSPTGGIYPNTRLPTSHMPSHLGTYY
# Procedure, shortened: as §1
# ELF1 = ELF1 (Homo sapiens, UniProt P32519 1-619)
# ELF1, sequence (P32519 whole entry): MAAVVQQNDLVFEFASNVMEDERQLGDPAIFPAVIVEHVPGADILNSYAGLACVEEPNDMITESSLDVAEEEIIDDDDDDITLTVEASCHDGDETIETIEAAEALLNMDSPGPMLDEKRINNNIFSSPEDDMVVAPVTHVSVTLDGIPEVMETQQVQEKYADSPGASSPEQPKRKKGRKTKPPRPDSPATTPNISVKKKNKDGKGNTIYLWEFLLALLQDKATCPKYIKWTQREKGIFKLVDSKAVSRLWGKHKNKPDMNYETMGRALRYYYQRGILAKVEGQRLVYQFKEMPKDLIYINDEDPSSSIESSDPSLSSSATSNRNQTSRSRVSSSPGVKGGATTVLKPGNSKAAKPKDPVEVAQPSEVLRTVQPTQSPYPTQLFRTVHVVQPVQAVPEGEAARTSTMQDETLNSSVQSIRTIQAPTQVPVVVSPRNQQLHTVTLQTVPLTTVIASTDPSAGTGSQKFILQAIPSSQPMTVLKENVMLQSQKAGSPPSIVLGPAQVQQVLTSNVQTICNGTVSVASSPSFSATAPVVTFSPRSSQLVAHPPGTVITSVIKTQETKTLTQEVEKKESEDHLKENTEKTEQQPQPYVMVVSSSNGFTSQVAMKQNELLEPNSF
# Procedure, shortened: as §1
# EHF = target: T5, EHF (Homo sapiens, UniProt Q9NZC4 1-300)
# T5 sequence: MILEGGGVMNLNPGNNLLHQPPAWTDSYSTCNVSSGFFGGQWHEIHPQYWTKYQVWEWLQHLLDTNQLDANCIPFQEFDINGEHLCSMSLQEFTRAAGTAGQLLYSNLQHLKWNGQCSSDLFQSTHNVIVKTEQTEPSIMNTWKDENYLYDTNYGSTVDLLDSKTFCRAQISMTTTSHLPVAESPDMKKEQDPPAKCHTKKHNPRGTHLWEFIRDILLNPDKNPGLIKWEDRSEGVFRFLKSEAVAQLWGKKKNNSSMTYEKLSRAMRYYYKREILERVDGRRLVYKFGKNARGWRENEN
# Procedure, shortened: as §1
# SPI1 = SPI1 (Homo sapiens, UniProt P17947 1-270)
# Procedure, shortened: as §1
# SPIB = SPIB (Homo sapiens, UniProt Q01892 1-262)
# SPIB, sequence (Q01892 whole entry): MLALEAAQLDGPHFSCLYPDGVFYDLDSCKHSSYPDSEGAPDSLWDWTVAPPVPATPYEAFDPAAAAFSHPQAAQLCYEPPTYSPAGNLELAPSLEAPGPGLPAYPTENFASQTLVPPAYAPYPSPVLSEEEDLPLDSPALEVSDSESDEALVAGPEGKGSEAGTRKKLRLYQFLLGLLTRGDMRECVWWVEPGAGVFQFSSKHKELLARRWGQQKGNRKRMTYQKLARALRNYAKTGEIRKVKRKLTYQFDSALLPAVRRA
# Procedure, shortened: as §1
# ELK3 = target: T6, ELK3 (Homo sapiens, UniProt P41970 1-407)
# T6 sequence: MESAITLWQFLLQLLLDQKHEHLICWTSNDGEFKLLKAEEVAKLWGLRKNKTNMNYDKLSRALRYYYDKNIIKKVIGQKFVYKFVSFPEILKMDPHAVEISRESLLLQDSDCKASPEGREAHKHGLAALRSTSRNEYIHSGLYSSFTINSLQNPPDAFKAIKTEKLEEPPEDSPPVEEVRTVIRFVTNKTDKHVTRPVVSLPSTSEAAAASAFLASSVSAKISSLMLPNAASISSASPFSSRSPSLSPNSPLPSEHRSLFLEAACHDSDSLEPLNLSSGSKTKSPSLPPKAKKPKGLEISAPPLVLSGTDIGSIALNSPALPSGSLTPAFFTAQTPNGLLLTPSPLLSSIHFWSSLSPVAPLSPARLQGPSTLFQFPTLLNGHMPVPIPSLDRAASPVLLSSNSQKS
# Procedure, shortened: as §1
Sequence,binding signal (FLI1),binding signal (ELK1),binding signal (GABPA),binding signal (ERG),binding signal (ELF1),binding signal (EHF),binding signal (SPI1),binding signal (SPIB),binding signal (ELK3)
AAAACC,"1.12 fold enrichment (6-mer frequency, TF over GST control)","1.05 fold enrichment (6-mer frequency, TF over GST control)","1.16 fold enrichment (6-mer frequency, TF over GST control)","1.13 fold enrichment (6-mer frequency, TF over GST control)","1.21 fold enrichment (6-mer frequency, TF over GST control)","1.18 fold enrichment (6-mer frequency, TF over GST control)","1.27 fold enrichment (6-mer frequency, TF over GST control)","1.19 fold enrichment (6-mer frequency, TF over GST control)","1.26 fold enrichment (6-mer frequency, TF over GST control)"
TCTTAT,"1.41 fold enrichment (6-mer frequency, TF over GST control)","1.33 fold enrichment (6-mer frequency, TF over GST control)","1.25 fold enrichment (6-mer frequency, TF over GST control)","1.27 fold enrichment (6-mer frequency, TF over GST control)","1.28 fold enrichment (6-mer frequency, TF over GST control)","1.16 fold enrichment (6-mer frequency, TF over GST control)","1.28 fold enrichment (6-mer frequency, TF over GST control)","1.22 fold enrichment (6-mer frequency, TF over GST control)","1.31 fold enrichment (6-mer frequency, TF over GST control)"
TACTAT,"1.5 fold enrichment (6-mer frequency, TF over GST control)","1.24 fold enrichment (6-mer frequency, TF over GST control)","1.44 fold enrichment (6-mer frequency, TF over GST control)","1.33 fold enrichment (6-mer frequency, TF over GST control)","1.31 fold enrichment (6-mer frequency, TF over GST control)","1.39 fold enrichment (6-mer frequency, TF over GST control)","1.3 fold enrichment (6-mer frequency, TF over GST control)","1.42 fold enrichment (6-mer frequency, TF over GST control)","1.24 fold enrichment (6-mer frequency, TF over GST control)"
AATTTC,"1.65 fold enrichment (6-mer frequency, TF over GST control)","1.59 fold enrichment (6-mer frequency, TF over GST control)","1.75 fold enrichment (6-mer frequency, TF over GST control)","1.94 fold enrichment (6-mer frequency, TF over GST control)","1.6 fold enrichment (6-mer frequency, TF over GST control)","1.77 fold enrichment (6-mer frequency, TF over GST control)","1.47 fold enrichment (6-mer frequency, TF over GST control)","1.85 fold enrichment (6-mer frequency, TF over GST control)","1.79 fold enrichment (6-mer frequency, TF over GST control)"
AGCTAT,"1.21 fold enrichment (6-mer frequency, TF over GST control)","1.14 fold enrichment (6-mer frequency, TF over GST control)","1.23 fold enrichment (6-mer frequency, TF over GST control)","1.17 fold enrichment (6-mer frequency, TF over GST control)","1.16 fold enrichment (6-mer frequency, TF over GST control)","1.23 fold enrichment (6-mer frequency, TF over GST control)","1.15 fold enrichment (6-mer frequency, TF over GST control)","1.26 fold enrichment (6-mer frequency, TF over GST control)","1.24 fold enrichment (6-mer frequency, TF over GST control)"
AACTAC,"1.42 fold enrichment (6-mer frequency, TF over GST control)","1.42 fold enrichment (6-mer frequency, TF over GST control)","1.49 fold enrichment (6-mer frequency, TF over GST control)","1.5 fold enrichment (6-mer frequency, TF over GST control)","1.45 fold enrichment (6-mer frequency, TF over GST control)","1.43 fold enrichment (6-mer frequency, TF over GST control)","1.47 fold enrichment (6-mer frequency, TF over GST control)","1.47 fold enrichment (6-mer frequency, TF over GST control)","1.48 fold enrichment (6-mer frequency, TF over GST control)"
AGCCTT,"1.12 fold enrichment (6-mer frequency, TF over GST control)","1.11 fold enrichment (6-mer frequency, TF over GST control)","1.01 fold enrichment (6-mer frequency, TF over GST control)","1.11 fold enrichment (6-mer frequency, TF over GST control)","1.2 fold enrichment (6-mer frequency, TF over GST control)","1.15 fold enrichment (6-mer frequency, TF over GST control)","1.12 fold enrichment (6-mer frequency, TF over GST control)","1.21 fold enrichment (6-mer frequency, TF over GST control)","1.03 fold enrichment (6-mer frequency, TF over GST control)"
